From ChEMBL document CHEMBL1157539, “Thousands of chemical starting points for antimalarial lead identification” (Nature, 2010)

System: HepG2
Assay: GSK_TCMDC: Percent inhibition of human HepG2 cell line. Test compounds present at 10uM.
Assay type: functional

Row | SMILES | Inhibition [%]
1 | O=C(/C=C/c1ccc(Cl)c(Cl)c1)NCCCCCN1CCCN(C(=O)Nc2cccc(C(F)(F)F)c2)CC1 | 45
2 | CN1CCC(NCc2ccc(-c3ccc(C(F)(F)F)cc3)cc2)CC1 | 54
3 | Cc1[nH]c(/C=C2\C(=O)Nc3ccc(S(=O)(=O)Cc4c(Cl)cccc4Cl)cc32)c(C)c1C(=O)N1CCC[C@@H]1CN1CCCC1 [PHA-665752] | 33
4 | Nc1nccc2ccc(-c3ccc(NC(=O)Nc4cc(C(F)(F)F)ccc4F)cc3)cc12.O=C(O)C(F)(F)F | 99
5 | COc1cccc(-c2cnc(-c3ccncc3)nc2C2CCN(Cc3ccc(NC(C)=O)cc3)CC2)c1 | 17
6 | Clc1ccc2c(NCc3ccccc3)ccnc2c1 | 40
7 | CC(C)(C)c1cc(C(=O)N2CCN(c3ncccc3C(F)(F)F)CC2)n(Cc2ccccc2)n1 | 0
8 | O=C(NC1CCN(CCC[C@]2(c3ccc(Cl)c(Cl)c3)CCCN(C(=O)c3ccccc3)C2)CC1)c1ccc(Cl)cc1 | 56
9 | COc1cccc(CNC[C@@H](O)[C@H](Cc2ccccc2)NC(=O)c2cc(OC(C)C)cc(N3CCCCS3(=O)=O)c2)c1.Cl | 8
10 | O=C(O)C(F)(F)F.c1cc(CNCCc2ccncc2)cc(-c2ccc(-c3nc4ccccc4[nH]3)s2)c1 | 1
11 | Nc1nccc2ccc(-c3ccc(Oc4ccccc4)cc3)cc12.O=C(O)C(F)(F)F | 36
12 | O=C(Nc1nc2cc(S(=O)(=O)NCc3ccc(Cl)c(Cl)c3)ccc2n1CCCn1ccnc1)c1ccc(Cl)cc1.O=C(O)C(F)(F)F | 0
